{"source": "PubChem BioAssay AID2017", "about": "(National Center for Advancing Translational Sciences (NCATS), 2009)", "target": "4-diphosphocytidyl-2-C-methyl-D-erythritol kinase, chloroplastic (Arabidopsis thaliana) (UniProt O81014)", "sequence (O81014 whole entry, looked up)": "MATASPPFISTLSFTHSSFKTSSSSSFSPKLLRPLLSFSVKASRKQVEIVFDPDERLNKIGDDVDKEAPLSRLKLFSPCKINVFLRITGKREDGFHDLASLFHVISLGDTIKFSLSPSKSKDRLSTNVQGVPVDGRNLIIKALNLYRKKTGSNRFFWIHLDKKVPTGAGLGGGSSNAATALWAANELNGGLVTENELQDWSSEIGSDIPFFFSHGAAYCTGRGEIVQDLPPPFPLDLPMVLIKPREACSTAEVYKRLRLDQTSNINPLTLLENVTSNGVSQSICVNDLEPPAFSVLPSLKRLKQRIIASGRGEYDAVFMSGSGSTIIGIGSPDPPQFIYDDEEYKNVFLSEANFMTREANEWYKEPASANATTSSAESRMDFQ", "test": "Confirmatory Assay for Inhibitors of Human Galactokinase (GALK): CDP-Me assay counterscreen", "conditions": "ATP depletion, Kinase-Glo luminescence", "procedure,_shortened": "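Luminescent read-out of ATP remaining (Kinase-Glo Plus) after 1 h at room temperature. Reaction: 0.25 ug/mL CDP-Me kinase, ATP 15 uM, CDP-ME 30 uM, HEPES pH8.0 buffer containing MgCl2, KCl, DTT and BSA.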", "note": "Inconclusive results are not listed. Calls of active or inactive are those of the source. The call rests on the fitted dose curve; in most records, active means well fitted curve in the direction sought with a large enough effect; inconclusive means small, poorly fitted or top-dose-only effect, or another doubt; inactive means no such curve, though single readings can be large or run the other way.", "data": [{"smiles": "Cc1cc2c(C(C)C)c(O)c(O)c(C=O)c2c(O)c1-c1c(C)cc2c(C(C)C)c(O)c(O)c(C=O)c2c1O", "values": [{"measurement": "Potency", "value": "47.3 µM (active)"}]}]}
